RGS4-Gao reg: human RGS4-Galphao interaction regulation. Multiplexed bead flow cytometry, RGS4-Galphao binding; actives lie on both sides. binding response (% of control), % at 10 µM. 220,000 compounds, 0.33% hits. P09471; in the data active = binding response below about 49% or above about 150%; inactive = in between;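 note: fluorescent Galphao activated with aluminum fluoride binding bead-coupled RGS4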
Target sequence (P09471 whole entry, looked up): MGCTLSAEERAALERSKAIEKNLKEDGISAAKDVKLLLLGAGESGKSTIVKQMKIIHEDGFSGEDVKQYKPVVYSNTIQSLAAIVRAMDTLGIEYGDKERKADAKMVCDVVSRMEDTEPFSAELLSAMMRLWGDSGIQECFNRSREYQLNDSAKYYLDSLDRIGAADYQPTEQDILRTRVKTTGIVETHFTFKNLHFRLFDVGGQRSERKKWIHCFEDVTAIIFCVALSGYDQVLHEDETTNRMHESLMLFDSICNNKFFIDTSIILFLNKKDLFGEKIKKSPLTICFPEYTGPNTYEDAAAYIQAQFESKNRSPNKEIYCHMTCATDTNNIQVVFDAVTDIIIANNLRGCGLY
Avidin fluor: compound fluoresces at 488/530 nm on avidin beads | compound fluorescence 488/530 nm, flow cytometry; active compounds read high | fluorescence (KMESF) at 10 µM | 220,000 compounds, 0.38% hits; in the data active = fluorescence above about 47
RGS8-Gao: regulators of human RGS8-Galphao interaction; P09471; multiplexed bead flow cytometry, RGS8-Galphao binding; actives lie on both sides; response (percent of control binding), % at 10 µM; 220,000 compounds, 0.34% hits; AID 1423; in the data active = response below about 60% or above about 140%; inactive = in between;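 note: Galphao activated as the GDP aluminium fluoride complex binding bead-coupled RGS8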
GSH fluor: compound fluoresces at 488/530 nm on GSH beads; 190,000 compounds, 0.25% hits; fluorescence (KMESF) at 10 µM; AID 1776; GSH beads flow cytometry, compound fluorescence 488/530 nm; active compounds read high; in the data active = fluorescence above about 89;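 note: glutathione beads carrying GST-tagged Bcl family fusion proteins plus one bare bead set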
RGS16-Gao: RGS16-Galphao interaction regulator (human) | bead-based flow cytometry RGS16-Galphao binding, fluorescence; actives lie on both sides | 220,000 compounds, 0.38% hits | O15492+P09471 | binding response (% of control), % at 10 µM; call rule not given here;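 note: Galphao activated by GDP with aluminum fluoride before binding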
Target sequence (O15492 whole entry, looked up): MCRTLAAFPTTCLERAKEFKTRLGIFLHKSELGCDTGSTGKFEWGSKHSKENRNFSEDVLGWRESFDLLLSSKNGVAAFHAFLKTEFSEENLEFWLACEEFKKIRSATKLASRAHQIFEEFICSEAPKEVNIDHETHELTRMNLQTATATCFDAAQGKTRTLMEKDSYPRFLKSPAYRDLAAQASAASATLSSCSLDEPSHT
Target sequence (P09471 whole entry, looked up): as the sequence (P09471 whole entry, looked up) above
RGS7-Gao reg: modulates binding of RGS7 to human Galphao; 220,000 compounds, 0.35% hits; binding response (% of control), % at 10 µM; Multiplexed bead flow cytometry; actives lie on both sides; P09471; AID 1439; in the data active = binding response below about 49% or above about 150%; inconclusive = no clear call, values can overlap the other calls; inactive = in between;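 note: fluorescent Galphao held in activated GDP-AlF4 state binding bead-coupled RGS7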
Of the large screens only hits and unclear results are named; the others gave an inactive call; [ ] = another dose, or the depositor's remark. This is a sample that favours compounds with a hit; in the whole collection about 1.2% have one here.

COc1ccc(C2/C(=C(\O)c3ccc4c(c3)OCCO4)C(=O)C(=O)N2Cc2ccco2)c(OC)c1 (configuration not stated)	GSH fluor 122
COc1ccc(NS(=O)(=O)c2ccc3c(c2)CCO3)cc1	Avidin fluor 61, RGS7-Gao reg inconclusive (no result: GSH fluor)
CCCC(=O)Nc1nc(C)c(-c2csc(Nc3cc(OC)ccc3OC)n2)s1	Avidin fluor 80
O=C(CNC(=S)N(CCCN1CCOCC1)Cc1cccs1)N1CCCCCC1	none
Cc1ccc(NC(=O)CN(C)S(=O)(=O)c2cccc3cccnc23)cc1	none
N#CCSc1nnc2sc3ccccc3n12	none
CSCC[C@H](NC(=O)Nc1ccc(S(N)(=O)=O)cc1)C(=O)O	RGS7-Gao reg inconclusive (no result: GSH fluor)
Cc1c(C(=O)OCC(=O)N2c3ccccc3CC2C)oc2ccccc12 (configuration not stated)	Avidin fluor 95
CC(=O)Nc1ccc(C2(O)COc3ccccc3O2)cc1 (configuration not stated)	GSH fluor 262
Cc1ccc(C(=O)Nc2ccc(S(=O)(=O)N3CCc4ccccc4C3)cc2)o1	Avidin fluor 50
CC1=NN(c2ccc(Cl)cc2)C(=O)C1	none
O=C(O)c1ccc2c(=O)[nH]c(CN3CCOCC3)nc2c1	Avidin fluor 62
O=C(N1CCN(c2ccccc2)CC1)C12CC3CC(CC(C3)C1)C2	none
COc1ccccc1N1CCN(S(=O)(=O)c2ccc3c4c(cccc24)C(=O)N3)CC1	none
COC(=O)C1=C(C)OC(N)=C(C#N)C1c1cc(C)sc1C (configuration not stated)	GSH fluor 273
CCOC(=O)/C(C#N)=C(\O)c1ccc(NC(=O)c2ccc([N+](=O)[O-])cc2)cc1	Avidin fluor 59, RGS7-Gao reg inconclusive (no result: GSH fluor)
CC[C@H](CO)NCCN[C@H](CC)CO	none
COc1ccc(S(=O)(=O)NCc2ccc(C)cc2)cc1	GSH fluor 263
Cc1ccc2c(c1)C1CN(C)CCC1N2Sc1ccccc1[N+](=O)[O-] (configuration not stated)	RGS7-Gao reg inconclusive (no result: GSH fluor)
CCN(CC)c1ccc(/C=C(\C#N)C(=O)c2ccc(Br)cc2)cc1	GSH fluor 151
CCN1CC=C2C(C#N)=C(N)C(C#N)(C#N)C(CCc3ccccc3)C2C1 (configuration not stated)	none
CN(C)c1ncc(/C=C2/C(=O)NC(=S)N(C3CCCCC3)C2=O)cn1	RGS7-Gao reg inconclusive
COc1ccccc1/C(O)=C(\C#N)c1nc2ccccc2[nH]1	none
Cc1nc([N+](=O)[O-])c(Br)n1CC(=O)c1ccc2ccccc2c1	Avidin fluor 50
O=C1C(=O)N(CCN2CCOCC2)C(c2cccnc2)/C1=C(/O)c1ccc(Cl)cc1 (configuration not stated)	none
O=C(O)C1C2C=CC(C2)C1C(=O)NCCc1cccc(Cl)c1 (configuration not stated)	Avidin fluor 48
COc1ccc(NC(=O)CC2SC(=Nc3ccccc3)NC2=O)c(OC)c1 (configuration not stated)	none
COc1ccc(-c2ccnc(SCC(=O)N3CCN(c4ccccc4)CC3)n2)cc1	RGS7-Gao reg inconclusive (no result: GSH fluor)
O=C(CSc1n[nH]c(=O)[nH]c1=O)N/N=C/c1ccccc1	GSH fluor 215
O=C(Nc1ccc2c(c1)OCO2)N1CCN(c2ncc(C(F)(F)F)cc2Cl)CC1	GSH fluor 257
COc1cc(C(=O)Nc2ccc(C#N)cc2)c([N+](=O)[O-])cc1OC	none
Cc1cc(NC(=O)CSc2nc3ccsc3c(=O)n2NC(=O)c2ccccc2)no1	RGS4-Gao reg 19.3, RGS8-Gao 38.7, RGS16-Gao 23.2, RGS7-Gao reg 25.2
Cc1ccc(-c2nnc(SCC(=O)N3CCCC3)o2)cc1	GSH fluor 259
O=C(Nc1cc(F)c(Br)cc1F)c1ccc(Cl)cc1	RGS7-Gao reg inconclusive (no result: GSH fluor)
CN(C)S(=O)(=O)c1cccc(NC(=O)COC(=O)CCOc2ccccc2)c1	Avidin fluor 88, RGS7-Gao reg inconclusive
O=C(NCCc1ccc(F)cc1)C1CCCCC1	none
COc1ccc(NC(=O)Cn2cnc3ccccc3c2=O)cc1OC	none
Cc1ccccc1-n1cnnc1SCC(=O)N1CCN(c2ccccc2)CC1	Avidin fluor 50
CCCn1c(CN2CCN(C)CC2)nc2ccccc21	RGS4-Gao reg 22.9, RGS8-Gao 13.0, RGS16-Gao 13.9, RGS7-Gao reg 16.4
COc1ccccc1NC(=O)CN1C(=O)NC2(CCCCCCC2)C1=O	none
NC(=O)c1oc2ccccc2c1NC(=O)c1ccccc1	GSH fluor 259
Cc1ccc(NS(=O)(=O)c2ccc3c(c2)NC(=O)CC(=O)N3)cc1C	Avidin fluor 58
COc1ccc(/C(O)=C2/C(=O)C(=O)N(Cc3ccco3)C2c2cccs2)cc1 (configuration not stated)	none
CCOC(=O)c1cnn(-c2ccc(C)cc2)c1N	GSH fluor 255
O=S(=O)(c1ccc(Br)s1)N1CCc2ccccc2C1	Avidin fluor 48
CN(C)c1ccc(/C=C2\SC(=S)N(Nc3ncc(C(F)(F)F)cc3Cl)C2=O)cc1	Avidin fluor 56
O=C(OCC(=O)N1CCN(C(=O)c2ccco2)CC1)C1=COCCO1	Avidin fluor 82
O=C(N/N=C/c1nn(-c2ccccc2)cc1-c1ccc(Cl)cc1)c1ccncc1	none
C=CCN1C(=O)C2(NNc3ccccc3O2)c2ccccc21 (configuration not stated)	none
CN(C)S(=O)(=O)c1cccc(C(=O)OCC(=O)Nc2sccc2C#N)c1	RGS4-Gao reg -59.5, RGS8-Gao 21.0, RGS16-Gao -62.6, RGS7-Gao reg -17.0
Cc1ccc(NC(=O)c2sc3nc(CCl)[nH]c(=O)c3c2C)c(C)c1	none
CCOC(=O)C1CCCN(C(=O)c2cc(Nc3ccc(OC)cc3)nc3ccccc23)C1 (configuration not stated)	Avidin fluor 51
CCCOC(=O)c1ccc(NC(=O)c2ccoc2C)cc1	Avidin fluor 51
CNCCCNC(=O)c1ccc(/C=N/O)nc1	none
Cc1ccc2c(C(=O)CN3CCN(c4ccccc4)CC3)c(C)[nH]c2c1	none
Cc1c(C(=O)OC2CCCCC2)[nH]c2c1C(=O)CC(C)(C)C2	Avidin fluor 48
Cn1nnnc1N=N/C(=N/Nc1ccccc1)c1ccccc1	RGS7-Gao reg inconclusive (no result: GSH fluor)
Cc1ccc(NC(CNS(=O)(=O)c2ccc(Cl)cc2)c2ccccc2)cc1 (configuration not stated)	RGS4-Gao reg 215.3[activator], Avidin fluor 121, RGS7-Gao reg 254.6[activator]
Cn1c(=O)c2c(ncn2CCC(=O)N/N=C/c2ccncc2)n(C)c1=O	RGS7-Gao reg inconclusive (no result: GSH fluor)
COCCCNC(=S)NCCNc1nc2c(C)c(C)ccc2cc1C#N	none
CCCc1nnc(NC(=O)OCC)s1	none
Cc1cccc(-n2nnnc2SCC(=O)c2cc(C)n(CC3CCCO3)c2C)c1 (configuration not stated)	GSH fluor 263
CCC(=O)N1CCc2cc(Br)cc(S(=O)(=O)CCC(=O)NCc3ccco3)c21	Avidin fluor 51
O=C(C1=NNCC1c1ccccc1)C1OC1c1ccccc1 (configuration not stated)	RGS7-Gao reg inconclusive (no result: GSH fluor)
NS(=O)(=O)c1ccc(NC(=O)N[C@@H](Cc2ccccc2)C(=O)O)cc1	none
